# Screening data deposited in PubChem BioAssay by National Center for Advancing Translational Sciences (NCATS).
# Compounds with a hit are over-represented: about 2.5% of the library has one in this group of screens.
# Cruzain noTriton – qHTS Assay for Promiscuous and Specific Inhibitors of Cruzain (without detergent). 2.3% of 200,000 active. purified cruzain, Z-FR-AMC fluorescence, no detergent. Potency, µM, for inactives: max response, negative = inhibition, usual class: inhibitors. Cruzipain (Trypanosoma cruzi), P25779. AID 1476, 2009;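 note: plate controls were enzyme without inhibitor for no effect and buffer without enzyme for full effect; nearly all actives have a fitted effect of over 40% in size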
# Target sequence (P25779 123-467 limits assumed): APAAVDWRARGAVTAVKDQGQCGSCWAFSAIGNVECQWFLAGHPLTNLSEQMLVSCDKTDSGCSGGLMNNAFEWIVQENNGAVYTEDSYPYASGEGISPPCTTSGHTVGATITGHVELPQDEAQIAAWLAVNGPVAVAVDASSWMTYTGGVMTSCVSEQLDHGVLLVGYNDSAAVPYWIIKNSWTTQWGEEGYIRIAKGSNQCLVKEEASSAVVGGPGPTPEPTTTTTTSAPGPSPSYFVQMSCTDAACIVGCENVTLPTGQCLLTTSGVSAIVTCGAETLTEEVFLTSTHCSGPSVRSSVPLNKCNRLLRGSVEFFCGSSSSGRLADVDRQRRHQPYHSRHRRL
#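 Purified cruzain at 1.5 nM, pre-incubated 15 min with compound at room temperature in 100 mM sodium acetate pH 5.5, 5 mM DTT, 0.00005% Triton X-100. Reaction started with 2 uM Z-FR-AMC; AMC fluorescence increase over 60 s gives rate.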
# Cruzain inh Det – qHTS Assay for Promiscuous and Specific Inhibitors of Cruzain (with detergent); Potency, µM, for inactives: max response, negative = inhibition, actives largely listed as inhibitors; AID 1478, 2009; purified cruzain, Z-FR-AMC fluorescence, 0.01% Triton; 0.43% of 200,000 active;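 note: plate controls were neutral wells for no effect and buffer without enzyme for full effect; nearly all actives have a fitted effect of over 40% in size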
#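 Steps: dispense cruzain (1.5 nM final) in acetate buffer pH 5.5 with DTT and 0.01% Triton X-100; pin-transfer compounds; incubate 15 min RT; add Z-FR-AMC (2 uM final); read fluorescence every 30 s, using the 60 s intensity change.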
# * marks the source's active call; other numbers are inactive results; ? = inconclusive. Calls come from the whole dose curve; as a rule, active = well fitted curve in the direction sought with a large enough effect; inconclusive = small, poorly fitted or top-dose-only effect, or another doubt; inactive = no such curve, though single readings can be large; an effect the other way counts as inactive or inconclusive. Potency is the fitted concentration of half-maximal effect.
SMILES,Cruzain noTriton,Cruzain inh Det
COC(=O)c1ccc(NC(=S)NC(=O)c2cc(-c3ccccc3)nc3ccccc23)cc1,10µM*,-1.9%
C[C@@]1(C(NC(=O)c2cccs2)c2ccc(-c3ccccc3)cc2)C[C@H]1C1CCCCC1 (some centres undefined),3.98µM*,3.5%
CC(=O)Nc1ccc(NC(=O)c2ccc3c(c2)CCN3S(=O)(=O)c2ccc(C)cc2)cc1,11.7%,0.4%
C[C@@H](O)CN(CCN(C[C@@H](C)O)C[C@@H](C)O)C[C@@H](C)O.O=[N+]([O-])O.[Cu],10.4%,3.3%
O=C(Nc1ccc2c(c1)CCC2)c1cc(S(=O)(=O)Nc2ccc(F)cc2)c(Cl)cc1Cl,20µM*,-0.8%
COc1ccc(NS(=O)(=O)c2ccc(I)cc2)cc1N1CCN(C)CC1,2.2%,0.0%
O=C(Nc1ccc2oc(-c3ccc4ccccc4c3)nc2c1)c1cc(Cl)ccc1Cl,5.01µM*,-1.0%
CCc1ccc2ncc(S(=O)(=O)c3ccc(Cl)cc3)c(N3CCN(CC)CC3)c2c1,-3.5%,-1.6%
COc1cc2c(cc1NC(=O)C(C)N1CCN(S(=O)(=O)c3ccc(C)c(C)c3)CC1)oc1ccccc12 (centres undefined),7.94µM*,1.8%
N#Cc1ccccc1NC(=O)C(=O)NCCc1csc(-c2ccc(C(F)(F)F)cc2)n1,8.3%,1.2%
CCOC(=O)c1c(C)[nH]c(C)c1S(=O)(=O)NCC(=O)NCc1ccc(C)cc1,9.0%,0.5%
Cc1cc2ccccn2c1C(C[N+](=O)[O-])c1ccc(N(C)C)cc1 (centres undefined),25.1µM*,-9.7%
COc1ccc(Cl)cc1N(CC(=O)N/N=C/c1ccc(OC(C)C)cc1)S(=O)(=O)c1ccc(C)c([N+](=O)[O-])c1,5.01µM*,-1.8%
O=C(c1csnn1)N1CCC2(CCN(Cc3ccccc3)CC2)CC1,-7.7%,-8.5%
COc1ccc(NC(=O)COCc2cc(-c3cccs3)on2)cc1,3.8%,-5.1%
O=C(Nc1ccc2nc(-c3ccco3)c(-c3ccco3)nc2c1)N1CCCCCC1,2µM*,14.1µM*
O=C(NCc1cccs1)O[C@H]1C[C@H]2CC[C@@H]1C2,-0.7%,-1.2%
CC(=O)c1ccc(Oc2nc(C)nc3c2oc2ccccc23)cc1,?,-3.8%
Cc1cccc(N(C)S(=O)(=O)c2c(C(=O)N3CCCCCC3)c(C)n(C)c2C)c1,?,-2.9%
CC(=O)O[C@H](C(=O)O[C@@H]1C[C@@H](CCC[C@H]2O[C@H](C(=O)OC(C)C)CC[C@@H]2C)O[C@@H](CC#N)C1)c1ccccc1,29.8%,0.2%
O=[N+]([O-])c1ccc(N2CCCC2)cc1N/N=C1\CN2CCC1CC2,25.1µM*,?
Cc1cnc(CNc2ccnc(-c3cccc(NS(C)(=O)=O)c3)n2)cn1,6.9%,0.5%
O=C(Cn1c(=O)c2cccn2c2ccccc21)NCCc1ccccc1,15.8µM*,-4.7%
Cc1csc2nc(COC(=O)CNC(=O)c3ccccc3)cc(=O)n12,2.0%,-7.5%
Cn1c(=O)c(-c2ccccc2)nn2c3ccccc3nc12,-19.0%,1.8%
SMILES,Cruzain noTriton,Cruzain inh Det
Cc1cc(C)c2c(-c3ccc(-c4ccc(C(F)(F)F)cc4)cc3)cc(=O)oc2c1,25.1µM*,5.5%
CCOc1ccc(-n2cc(C(=O)Nc3ccccc3OCC)c3cc(OC)c(OC)cc3c2=O)cc1,6.2%,2.0%
CCn1nc(C)c(NC(=O)/C=C/c2ccc(OC)c(COc3ccc(Cl)cc3Br)c2)c1C,3.5%,-2.2%
COc1cc2c(-c3ccccc3Cl)nc3c(c(C)nn3-c3ccccc3)c2cc1OC,1.3%,-3.0%
Cc1cccn2c(=O)c(/C=C(\C#N)c3nc4ccccc4n3C)c(Oc3ccc(Cl)cc3)nc12,-7.1%,-1.4%
CCOC(=O)c1ccc(N2C(=O)c3n[nH]c(-c4ccco4)c3C2c2ccc(OCC)cc2)cc1 (centres undefined),13.6%,-29.2%
CCCn1c(=O)sc2cc(NC(=O)c3ccccc3Cl)ccc21,-4.6%,-7.3%
C[C@@]12C[C@H](O)C3[C@H](CCC4=CC(=O)CC[C@]43C)[C@H]1CC[C@@H]2c1csc(-c2ccccc2)n1 (some centres undefined),-6.9%,1.8%
O=C1OCCN1C(=O)[C@H]1[C@H](c2ccc(F)cc2)C(c2cccc(Cl)c2)=NN1c1ccc(Br)cc1,15.8µM*,-2.4%
Cc1cc(C(=O)Nc2sc3c(c2C#N)CCC(C)C3)cs1 (centres undefined),?,3.1%
C/C(C[n+]1ccccc1)=N\N=C(N)N,2.7%,6.4%
CCOC(=O)c1c(C)n(-c2ccccc2)c2ccc(OC(=O)COc3ccc(Cl)cc3)cc12,8.8%,0.4%
O=C(COC(=O)/C=C/c1ccc(Cl)cc1Cl)Nc1cc(C(F)(F)F)ccc1N1CCOCC1,12.6µM*,-2.7%
CN(C)c1ccc(CC(=O)c2nc3ccccc3s2)cc1,20µM*,-4.3%
Fc1cc(Br)ccc1Nc1c2c(nc3nc(-c4cccs4)nn13)CCCC2,-5.9%,2.1%
Cc1cc(C)c(NC(=O)Cn2nnc(-c3nc(-c4ccccc4)no3)c2N)c(C)c1,3.0%,0.1%
O=C(NCc1ccc(F)cc1)c1ccc2c(c1)nnn2C1CCCC1,11.3%,-3.0%
CCOc1ccc(C(=O)Cn2c(=O)n3nc(CCn4nc(C)cc4C)nc3c3cc(OC)c(OC)cc32)cc1,-4.9%,5.4%
CCOc1ccc(CCNC(=O)CCSCc2ccc(Cl)cc2)cc1OCC,-6.3%,0.8%
O=C(c1ccc2nc(-c3ccco3)c(-c3ccco3)nc2c1)N1CCN(c2ncccn2)CC1,?,25.1µM*
CCc1ccc(C(=O)c2cn(CC(=O)Nc3ccc4c(c3)OCCO4)c3ccc(CC)cc3c2=O)cc1,3.7%,-0.9%
COc1ccc(-c2cc(=O)oc3cc(OC(=O)C4CCCCC4)c(Cl)cc23)cc1,6.31µM*,-5.3%
O=c1oc(-c2ccco2)nc2ccccc12,1.8%,-2.9%
O=C1CCCN1CCCNc1ncnc2c1[nH]c1ccc(Cl)cc12,15.8µM*,25.1µM*
O=C(CSc1ncc2c(n1)-c1ccccc1N(Cc1ccc(F)cc1)S2(=O)=O)c1ccc(Br)cc1,?,-2.8%
SMILES,Cruzain noTriton,Cruzain inh Det
Cc1ccc(C(=O)Oc2oc(-c3ccccc3)nc2C=Nc2ccc(N(C)C)cc2)cc1,25.1µM*,28.2µM*
CCN1CCSc2ccc(C(=O)NCc3cccc(F)c3)cc21,7.2%,0.9%
COC(=O)c1c(-c2ccc(Cl)cc2)noc1N1CCN(c2cc(C)ccc2C)CC1,-8.0%,3.8%
CC(NC(=O)Cn1c(=O)oc2cc(S(=O)(=O)N3CCCC3)ccc21)c1ccccc1 (centres undefined),?,1.1%
CCC12C(=O)C(CC)(C(c3ccccc3)=C1c1ccccc1)[C@@H]1C(=O)N(c3ccc(C)cc3)C(=O)C12 (some centres undefined),?,-3.9%
COC(=O)c1c(NC(=O)CN2C(=O)NC3(CCc4ccccc4C3)C2=O)sc2c1CCCCC2 (centres undefined),12.6µM*,-4.4%
O=C(CCC(=O)c1ccc(F)cc1)Nc1ccccc1Cl,-10.5%,-2.6%
COC(=O)c1ccc(C(C(=O)NC2CCCCC2)N(Cc2ccc(F)cc2)C(=O)Cc2cccs2)cc1 (centres undefined),16.8%,-3.6%
Cc1ccc(N2CC(C(=O)Nc3nnc(C)s3)CC2=O)cc1 (centres undefined),8.0%,2.2%
O=C(/C=C/c1ccc(F)cc1)Nc1nc2ccccc2[nH]1,10µM*,-2.1%
CC/C=C\C/C=C\C/C=C\C/C=C\C/C=C\C/C=C\CCC(=O)NCC(=O)O,-4.3%,-5.6%
CC1=NN(c2ccc(S(=O)(=O)O)cc2)C(=O)/C1=C\c1ccc(Cl)cc1,-0.3%,5.0%
O=C(/C=C/c1ccco1)NC(=S)Nc1ccccn1,-6.7%,-9.9%
CC1=NC(Nc2nc(C)c3ccccc3n2)=NC(C)(C)C1,15.8µM*,20µM*
CC(=C(CCOP(=O)(O)O)SC(=O)c1ccccc1)N(C=O)Cc1cnc(C)nc1N,-4.7%,5.2%
O=[N+]([O-])/C=C\c1cc2ccccc2[nH]1,3.6%,3.6%
